Experimental data as given in PubChem BioAssay (NCI).
Compounds without any hit were thinned out: in the full panel of roughly 83,000, 20% have a hit.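 Each cell line was grown in a 96-well plate and treated with one concentration of compound for 48 hours. Values below 10 were considered active.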 Unmarked numbers belong to inactive results. Activity calls are given as the source filed them.

What was measured:
Test in all cases: NCI-60 one-dose screen, 48 h (100 = growth as untreated, 0 = no growth, -100 = all killed)
Settings in all cases: 10 µM unless noted
[1] = tested on: RPMI-8226 leukemia
[2] = tested on: OVCAR-8 ovarian
[3] = tested on: OVCAR-5 ovarian
[4] = tested on: OVCAR-4 ovarian
[5] = tested on: SK-OV-3 ovarian
[6] = tested on: IGROV1 ovarian
[7] = tested on: OVCAR-3 ovarian
[8] = tested on: HS 578T breast
[9] = tested on: NCI/ADR-RES ovarian
[10] = tested on: T-47D breast

Cc1nc2c(O)cccc2cc1CO
growth [1]: 113% | growth [2]: 120% | growth [3]: 92.7% | growth [4]: 100% | growth [5]: 110% | growth [6]: 120% | growth [7]: 112% | growth [8]: 130% | growth [9]: 96.1% | growth [10]: 99.4%

Cc1c(NCc2nnc3n(Cc4ccccc4)c(=O)c4c5c(sc4n23)CCCC5)c(=O)n(-c2ccccc2)n1C
growth [1]: 97.5% | growth [2]: 86.3% | growth [3]: 107% | growth [4]: 74.7% | growth [5]: 120% | growth [6]: 79.2% | growth [7]: 87.3% | growth [8]: 90.7% | growth [9]: 85.6% | growth [10]: 84%

CCN(CC)CCCNCCCNc1cc(OC)cc2cccnc12
growth [1]: 81.3% | growth [2]: 88.8% | growth [3]: 94.5% | growth [4]: -62.3% (active) | growth [5]: 111% | growth [6]: 73.9% | growth [7]: 32.8% | growth [8]: 94.9% | growth [9]: 93.2% | growth [10]: 64.7%

Fc1ccc(-c2nnc(/C=C/c3cn(-c4ccccc4)nc3-c3ccccc3)o2)cc1
growth [1]: 104% | growth [2]: 98.2% | growth [3]: 82.2% | growth [4]: 114% | growth [5]: 85.5% | growth [6]: 97.7% | growth [7]: 119% | growth [8]: 96.9% | growth [9]: 88.2% | growth [10]: 72.6%

CCC1=C(c2ccc(OC)cc2)C(C)(C)Oc2c1ccc(O)c2CN1CCCC1
growth [1]: 0.544% (active) | growth [2]: 58% | growth [3]: 68.3% | growth [4]: 60% | growth [5]: 73.9% | growth [6]: 51.4% | growth [7]: 54.7% | growth [8]: 59.3% | growth [9]: 39.1% | growth [10]: -41.2% (active)

CC(c1cc(Cl)ccc1O)c1cc(Cl)ccc1O
growth [1]: 20.9% | growth [2]: 46.5% | growth [3]: 70.7% | growth [4]: 39.3% | growth [5]: 27.3% | growth [6]: -7.07% (active) | growth [7]: 28.2% | growth [8]: 10.6% | growth [9]: -1.24% (active) | growth [10]: 89.9%

CNc1ccc(CSc2ccc(Cl)cc2)cc1
growth [1]: 35.8% | growth [2]: 103% | growth [3]: 90.2% | growth [4]: 85.6% | growth [5]: 107% | growth [6]: 81.9% | growth [7]: 109% | growth [8]: 123% | growth [9]: 97% | growth [10]: 80.3%

O=C(Nc1ccncc1)C(=O)c1cn(S(=O)(=O)c2cccc(F)c2)c2ccccc12
growth [1]: 30.1% | growth [2]: 45% | growth [3]: 73.9% | growth [4]: 67.2% | growth [5]: 93.8% | growth [6]: 40.6% | growth [7]: 23.5% | growth [8]: 55.8% | growth [9]: -11.2% (active) | growth [10]: 31.6%

O=C(Nc1ccc(Oc2ccc(NC(=O)Nc3ccc([N+](=O)[O-])cc3)cc2)cc1)Nc1ccc([N+](=O)[O-])cc1
growth [1]: -53.5% (active) | growth [2]: 10.1% | growth [3]: 6.63% (active) | growth [4]: 34.5% | growth [5]: 12.8% | growth [6]: -13.2% (active) | growth [7]: 8.26% (active) | growth [8]: 23.3% | growth [9]: 8.82% (active) | growth [10]: 1.54% (active)

CN(C)c1nc(N)nc(Cn2c(-c3nonc3N)nc3ccccc32)n1
growth [1]: 87.9% | growth [2]: 91.9% | growth [3]: 90.6% | growth [4]: 87.8% | growth [5]: 88.8% | growth [6]: 95.7% | growth [7]: 98% | growth [8]: 77.4% | growth [9]: 73.6% | growth [10]: 89.7%

Cc1cc(C)n2nc(SCC(=O)Nc3sc4c(c3C(N)=O)CCC4)nc2n1
growth [1]: 148% | growth [2]: 112% | growth [3]: 97.1% | growth [4]: 122% | growth [5]: 118% | growth [6]: -2.56% (active) | growth [7]: 123% | growth [8]: 121% | growth [9]: 102% | growth [10]: 109%

COc1cc(/C=C/C(=O)c2c(-c3ccc(F)cc3)nc3sc(C)nn23)cc(OC)c1OC
growth [1]: 0.772% (active) | growth [2]: 9.66% (active) | growth [3]: 18.7% | growth [4]: 44.1% | growth [5]: 15.5% | growth [6]: 28.7% | growth [7]: -16.4% (active) | growth [8]: 50.1% | growth [9]: 23.4% | growth [10]: -8.41% (active)

CCCCC1Nc2nc(SC)n(C)c(=O)c2CN(Cc2ccccc2)C1=O (stereo not given)
growth [1]: 67.5% | growth [2]: 99.9% | growth [3]: 100% | growth [4]: 103% | growth [5]: 93.8% | growth [6]: 106% | growth [7]: 113% | growth [8]: 165% | growth [9]: 89.7% | growth [10]: 93.2%

CC1=CSC2=NCCN12
growth [1]: 106% | growth [2]: 112% | growth [3]: 107% | growth [4]: 103% | growth [5]: 110% | growth [6]: 108% | growth [7]: 113% | growth [8]: 110% | growth [9]: 100% | growth [10]: 109%

CCc1[nH]nc(-c2ccc(OC)cc2)c1-c1ccccc1OCCN(CC)CC
growth [1]: 97.5% | growth [2]: 107% | growth [3]: 92.6% | growth [4]: 91.4% | growth [5]: 91.8% | growth [6]: 98.6% | growth [7]: 104% | growth [8]: 99.4% | growth [9]: 100% | growth [10]: 97.4%

Cc1ccc(NC(=O)Nc2ccc(-c3cccnc3)cc2N2CCC(CO)CC2)cc1
growth [1]: 19.4% | growth [2]: 44.2% | growth [3]: 43.6% | growth [4]: 45% | growth [5]: 28.4% | growth [6]: 63.1% | growth [7]: 4.71% (active) | growth [8]: 10.6% | growth [9]: 40% | growth [10]: 42.7%

C=CC1=C(C(=O)O)N2C(=O)[C@@H](NC(=O)/C(=N\O)c3csc(N)n3)[C@H]2SC1 (stereo in doubt)
growth [1]: 113% | growth [2]: 102% | growth [3]: 95.7% | growth [4]: 108% | growth [5]: 107% | growth [6]: 120% | growth [7]: 108% | growth [8]: 103% | growth [9]: 98% | growth [10]: 114%

O=C(/C=C/c1cccnc1)NCCCCC1CCCN(C(=O)c2ccccc2)C1 (stereo not given)
growth [1]: 36.9% | growth [2]: 22% | growth [3]: 96.1% | growth [4]: 89.2% | growth [5]: 91.6% | growth [6]: 33.8% | growth [7]: 74.7% | growth [8]: 52.2% | growth [9]: 32.1% | growth [10]: 47.3%

O=C(CCc1nnc(Cn2ccnc2)o1)c1nc2ccccc2[nH]1
growth [1]: 117% | growth [2]: 105% | growth [3]: 103% | growth [4]: 107% | growth [5]: 108% | growth [6]: 106% | growth [7]: 118% | growth [8]: 112% | growth [9]: 99.8% | growth [10]: 102%

CCC(C)CC(C)C(=O)c1c(O)ccn(OC)c1=O (stereo not given)
growth [1]: 69.3% | growth [2]: 66.3% | growth [3]: 86.8% | growth [4]: 44.9% | growth [5]: 86.7% | growth [6]: 65% | growth [7]: 47.1% | growth [8]: 93.2% | growth [9]: 57.1% | growth [10]: 82.9%

O=[N+]([O-])c1ccc(N/N=C\c2ccccc2[N+](=O)[O-])nc1
growth [1]: 102% | growth [2]: 107% | growth [3]: 124% | growth [4]: 120% | growth [5]: 121% | growth [6]: 106% | growth [7]: 109% | growth [8]: 97.7% | growth [9]: 108% | growth [10]: 107%

O=C(/C=C/c1ccc(Cl)cc1)c1ccccc1
growth [1]: 1.52% (active) | growth [2]: 97.5% | growth [3]: 99.5% | growth [4]: 107% | growth [5]: 126% | growth [6]: 101% | growth [7]: 101% | growth [8]: 126% | growth [9]: 107% | growth [10]: 92.4%

C/C(=C\CCc1ccoc1)CC/C=C(\C)CCCN1CCC(CO)CC1
growth [1]: 3.35% (active) | growth [2]: 77.7% | growth [3]: 76.4% | growth [4]: 52.5% | growth [5]: 65.1% | growth [6]: 67.8% | growth [7]: 82.4% | growth [8]: 57.5% | growth [9]: 73.4% | growth [10]: 35.9%

c1ccc(-c2nnc(Nc3nnc(-c4ccccc4)s3)s2)cc1
growth [1]: 87.8% | growth [2]: 103% | growth [3]: 100% | growth [4]: 101% | growth [5]: 96.8% | growth [6]: 86.7% | growth [7]: 105% | growth [8]: 100% | growth [9]: 118% | growth [10]: 93.8%

COc1ccc(C(=O)Nc2nc(-c3ccc(Cl)cc3)cs2)cc1
growth [1]: 94.4% | growth [2]: 103% | growth [3]: 87% | growth [4]: 108% | growth [5]: 87.1% | growth [6]: 112% | growth [7]: 111% | growth [8]: 94.3% | growth [9]: 120% | growth [10]: 89.1%

Cc1cc(NC(=O)Nc2cc(Cl)ccc2C)no1
growth [1]: 88.8% | growth [2]: 110% | growth [3]: 104% | growth [4]: 99.6% | growth [5]: 99.7% | growth [6]: 68.5% | growth [7]: 117% | growth [8]: 125% | growth [9]: 101% | growth [10]: 89.4%

Cc1ccc(C(=O)Nc2ccc(Cl)cc2C(=O)NCc2ccccc2)cc1
growth [1]: 77.8% | growth [2]: 87.9% | growth [3]: 100% | growth [4]: 79.5% | growth [5]: 117% | growth [6]: 84.1% | growth [7]: 91.6% | growth [8]: 89.7% | growth [9]: 72.5% | growth [10]: 94%
